Compound activity as filed in PubChem.
tim23-1 inh – growth inhibitors of tim23-1 mutant yeast | AID 463212 | inhibition, % at 20 µM | hit rate 1.3% among 330,000 | S. cerevisiae tim23-1 growth, BacTiter-Glo luminescence, 24 h;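 active = growth inhibition of the mutant yeast at or above 50%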;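 also: temperature-sensitive mutant grown at 25 °C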
B2AR ag – agonists of human beta-2 adrenergic receptor inducing internalization; P07550; Am2.2-beta2AR cells, FAP receptor internalization, flow cytometry; response, % (no concentration beside the values); hit rate 0.43% among 340,000; AID 504454;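 active = response above a set limit, near 3 SD of response in nonfluorescent compounds, cut at about 42% in these data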
Target sequence (P07550 whole entry, looked up): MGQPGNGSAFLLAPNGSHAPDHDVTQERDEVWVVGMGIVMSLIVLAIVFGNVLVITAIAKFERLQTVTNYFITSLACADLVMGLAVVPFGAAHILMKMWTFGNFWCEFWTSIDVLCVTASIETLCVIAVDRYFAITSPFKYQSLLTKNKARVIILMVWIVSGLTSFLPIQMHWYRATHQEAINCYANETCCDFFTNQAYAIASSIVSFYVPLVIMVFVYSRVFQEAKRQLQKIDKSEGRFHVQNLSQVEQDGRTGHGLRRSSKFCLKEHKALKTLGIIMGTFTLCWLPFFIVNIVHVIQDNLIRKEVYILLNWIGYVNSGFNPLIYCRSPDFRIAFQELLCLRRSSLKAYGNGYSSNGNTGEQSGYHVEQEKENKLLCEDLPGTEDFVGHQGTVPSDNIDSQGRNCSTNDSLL
tim10-1 inh – tim10-1 yeast growth inhibition. hit rate 2.2% among 330,000. S. cerevisiae tim10-1 ts strain growth, BacTiter-Glo, 24 h. AID 463190. inhibition, % at 20 µM;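 active = inhibition of at least 40%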;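 also: mutant grown at 25 °C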
TIM10 inh – TIM10 yeast growth inhibition; S. cerevisiae TIM10 strain growth, BacTiter-Glo luminescence, 24 h; inhibition, % at 10 µM; AID 463195; hit rate 1.4% among 330,000;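 active = inhibition of 40% or more at the single tested concentration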;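 also: wild-type TIM10 isogenic control strain grown at permissive 25 °C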
PfHsp90 yeast 2 – reduces growth (ATP signal) of yeast expressing P. falciparum Hsp90; S. cerevisiae expressing PfHsp90, BacTiter-Glo ATP, 48 h; yeast lacking PDR1 and PDR3 efflux regulators; inhibition, % at 9.4 µM; hit rate 0.32% among 310,000; AID 504621;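 active = every replicate shows inhibition above about 80%, whatever the replicate mean, limit read from the data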
tim10-1 conf – tim10-1 yeast growth inhibition, confirmed; shares compounds with tim10-1 inh; inhibition, % at 20 µM; hit rate 56% among 7,400; S. cerevisiae tim10-1 ts strain growth, BacTiter-Glo, 24 h;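 active = inhibition of yeast growth at or above a set limit in either of two repeat tests at 20 µM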;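 also: tim10-1 mutant grown at permissive 25 °C to find synthetic lethal compounds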
TIM10 conf – confirmation of TIM10 yeast growth inhibitors | shares compounds with TIM10 inh | S. cerevisiae tim10 strain growth, BacTiter-Glo luminescence, 24 h | inhibition, % at 10 µM | hit rate 63% among 4,600 | AID 463215;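 active = inhibition of yeast growth at or above a set limit in either of two replicates at 10 µM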; also: this counterscreen used the strain with wild-type TIM10
Numbers stand for hits. Most compounds without a hit are left out; they make up all but 3.8% or so of the library.

Results for O=C(N/N=C/c1sc(N2CCCCC2)nc1-c1cccs1)C1CC1 ?
tim23-1 inh: inactive; B2AR ag: inactive; tim10-1 inh: 47.4; TIM10 inh: 47.2; PfHsp90 yeast 2: inactive; tim10-1 conf: 36.0; TIM10 conf: 36.5

Results for CCOC(=O)N1CCN(C(=O)c2ccc3c(=O)n(Cc4ccccc4)c(=S)[nH]c3c2)CC1 ?
tim23-1 inh: inactive; B2AR ag: inactive; tim10-1 inh: inactive; TIM10 inh: inactive; PfHsp90 yeast 2: inactive

How did O=C(NN1C(=O)/C(=C\c2cccnc2)SC1=S)C(c1ccccc1)c1ccccc1 do in these assays?
tim23-1 inh: inactive; B2AR ag: inactive; tim10-1 inh: 46; TIM10 inh: 40; PfHsp90 yeast 2: inactive; tim10-1 conf: 39; TIM10 conf: inactive

How did O=C(NC(=S)Nc1ccccc1N1CCCCC1)c1ccccc1 do in these assays?
tim23-1 inh: inactive; B2AR ag: inactive; tim10-1 inh: 48; TIM10 inh: 60; PfHsp90 yeast 2: inactive; tim10-1 conf: 44; TIM10 conf: 47

Results for COc1ccc(NS(=O)(=O)c2ccc(Br)cc2)cn1 ?
tim23-1 inh: inactive; B2AR ag: inactive; tim10-1 inh: inactive; TIM10 inh: inactive; PfHsp90 yeast 2: inactive

How did COc1ccccc1NC(=O)C1CCN(C(=O)NCc2ccccc2)CC1 do in these assays?
tim23-1 inh: inactive; B2AR ag: inactive; tim10-1 inh: inactive; TIM10 inh: inactive; PfHsp90 yeast 2: inactive

Results for CCCN1C(=O)/C(=C/c2ccc(C)s2)NC1=S ?
tim23-1 inh: inactive; B2AR ag: inactive; tim10-1 inh: 46.5; TIM10 inh: 45.2; PfHsp90 yeast 2: inactive; tim10-1 conf: inactive; TIM10 conf: 40.5

Results for COc1cccc(-c2nn(C)c3sc(C(=O)N4CCN(c5ccccn5)CC4)cc23)c1 ?
tim23-1 inh: inactive; B2AR ag: inactive; tim10-1 inh: 43; TIM10 inh: 41; PfHsp90 yeast 2: inactive; tim10-1 conf: 32; TIM10 conf: inactive

Results for Cc1ncoc1C(=O)NC1CC(C)(C)Cc2c1cnn2-c1ccccc1 (stereo unspecified) ?
tim23-1 inh: inactive; B2AR ag: inactive; tim10-1 inh: inactive; TIM10 inh: inactive; PfHsp90 yeast 2: inactive

What do the screens show for `CC(C)[C@H](NC(=O)c1ccco1)C(=O)NC12CC3CC(CC(C3)C1)C2`?
tim23-1 inh: inactive; B2AR ag: inactive; tim10-1 inh: inactive; TIM10 inh: inactive; PfHsp90 yeast 2: inactive

Results for CC(=O)Oc1ccc(/C=C2\N=C(C3CCCCC3)OC2=O)cc1 ?
tim23-1 inh: inactive; B2AR ag: inactive; tim10-1 inh: 45.5; TIM10 inh: 55.6; PfHsp90 yeast 2: inactive; tim10-1 conf: 46.4; TIM10 conf: 40.7

How did CC(Oc1ccccc1F)C(=O)NNC(=O)c1ccc(F)c(S(=O)(=O)N2CCOCC2)c1 (stereo unspecified) do in these assays?
tim23-1 inh: inactive; B2AR ag: inactive; tim10-1 inh: inactive; TIM10 inh: inactive; PfHsp90 yeast 2: inactive

What do the screens show for `COc1ccccc1N(C)S(=O)(=O)c1ccc(C(=O)Nc2ccc(C)cc2C)cc1`?
tim23-1 inh: inactive; B2AR ag: inactive; tim10-1 inh: inactive; TIM10 inh: inactive; PfHsp90 yeast 2: inactive

How did COc1ccc(C(=O)Nc2ccc(S(=O)(=O)N3CCCCC3C)cc2)c(OC)c1OC (stereo unspecified) do in these assays?
tim23-1 inh: inactive; B2AR ag: inactive; tim10-1 inh: inactive; TIM10 inh: inactive; PfHsp90 yeast 2: inactive

Results for O=C(Nc1cc(Sc2ccccn2)cc([N+](=O)[O-])c1)c1cccc(Cl)c1 ?
tim23-1 inh: inactive; B2AR ag: inactive; tim10-1 inh: 42.0; TIM10 inh: 53.7; PfHsp90 yeast 2: inactive; tim10-1 conf: 34.2; TIM10 conf: inactive

How did O=C(NCc1ccco1)C1CCN(C(=O)c2ccc(Cl)cc2Cl)CC1 do in these assays?
tim23-1 inh: inactive; B2AR ag: inactive; tim10-1 inh: inactive; TIM10 inh: inactive; PfHsp90 yeast 2: inactive

How did COc1ccc(C(=O)CC(=O)C(=O)Nc2ccc(C)c(Cl)c2)cc1 do in these assays?
B2AR ag: inactive; PfHsp90 yeast 2: inactive

How did O=C(COc1cccc(F)c1)Nc1nc(-c2cccnc2)cs1 do in these assays?
tim23-1 inh: inactive; B2AR ag: inactive; tim10-1 inh: inactive; TIM10 inh: inactive; PfHsp90 yeast 2: inactive

How did COc1ccc2[nH]c3c(=O)n4c(nc3c2c1)SCC4 do in these assays?
tim23-1 inh: inactive; B2AR ag: inactive; tim10-1 inh: 44.6; TIM10 inh: 40.1; PfHsp90 yeast 2: inactive; tim10-1 conf: 36.6; TIM10 conf: inactive

Results for CC(C)C[C@H]1CN=C(Nc2ccccc2)N1CC1CCC(C(C)(C)C)CC1 (stereo partly specified) ?
tim23-1 inh: inactive; B2AR ag: inactive; tim10-1 inh: 43; TIM10 inh: 42; PfHsp90 yeast 2: inactive; tim10-1 conf: 32; TIM10 conf: 42

What do the screens show for `COc1ccc(/C=C2\CCc3ccccc3C2=O)cc1Cn1nc(C)cc1C`?
tim23-1 inh: inactive; B2AR ag: inactive; tim10-1 inh: 45.2; TIM10 inh: 48.6; PfHsp90 yeast 2: inactive; tim10-1 conf: 36.8; TIM10 conf: 40.5

What do the screens show for `Cc1ccc(NC(=S)NNC(=O)C2CC2c2ccc(C)cc2)cc1` (stereo unspecified)?
tim23-1 inh: inactive; B2AR ag: inactive; tim10-1 inh: 41.4; TIM10 inh: 40.4; PfHsp90 yeast 2: inactive; tim10-1 conf: inactive; TIM10 conf: inactive

Results for CC(C)CNS(=O)(=O)c1ccc(Br)cc1N1CCC[C@@H]1CO ?
tim23-1 inh: inactive; B2AR ag: inactive; tim10-1 inh: inactive; TIM10 inh: inactive; PfHsp90 yeast 2: inactive

Results for CCOC(=O)C1(Cc2cccc(Cl)c2)CCCN(C(=O)c2cnn(CC)c2)C1 (stereo unspecified) ?
tim23-1 inh: inactive; B2AR ag: inactive; tim10-1 inh: inactive; TIM10 inh: inactive; PfHsp90 yeast 2: inactive

How did O=Nc1c(O)n(Cc2ccc(Cl)cc2Cl)c2ccccc12 do in these assays?
tim23-1 inh: inactive; B2AR ag: inactive; tim10-1 inh: 51.9; TIM10 inh: 41.6; PfHsp90 yeast 2: inactive; tim10-1 conf: inactive; TIM10 conf: 39.0

What do the screens show for `CC(C)c1ccc(Nc2nc(Cl)nc(Cl)n2)cc1`?
tim23-1 inh: inactive; B2AR ag: inactive; tim10-1 inh: inactive; TIM10 inh: inactive; PfHsp90 yeast 2: inactive

What do the screens show for `CSc1nnc(-c2ccc(NC(N)=S)cc2)o1`?
tim23-1 inh: inactive; B2AR ag: inactive; tim10-1 inh: inactive; TIM10 inh: inactive; PfHsp90 yeast 2: inactive

How did Cc1cc(/C=N/n2c(COc3ccccc3C)nc3ccccc3c2=O)c(O)c([N+](=O)[O-])c1 do in these assays?
tim23-1 inh: inactive; B2AR ag: inactive; tim10-1 inh: 41; TIM10 inh: 43; PfHsp90 yeast 2: inactive; tim10-1 conf: inactive; TIM10 conf: inactive

What do the screens show for `Cc1ccc(F)c([C@H]2[C@H]3C=CC[C@@H](C)[C@@H]3C(=O)N2Cc2ccccc2)c1`?
tim23-1 inh: inactive; B2AR ag: inactive; tim10-1 inh: 50; TIM10 inh: 45; PfHsp90 yeast 2: inactive; tim10-1 conf: inactive; TIM10 conf: 35
